Inconclusive results are not listed. A structure can be active in one record and inactive in another. The source made the active and inactive calls. The calls were made as follows, unless noted: active = hit-call score of the fitted dose curve at least 0.9, where 1 is the maximum; inconclusive = response in the unintended direction; inactive = score below 0.9.
Key:
[1] = CCTE_Deisenroth_AIME_384WELL_CTox_Active: Cytotoxicity Assessment (CTOX) in CCTE's 384-well Estrogen Receptor Transactivation Assay with AIME metabolic competence (metabolism positive), Deisenroth Lab (AID 2284037);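 also: chemicals first conditioned 2 h by alginate-bound induced rat liver S9 before cells; activity means signal loss indicating cell death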
Outline: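 Chemicals pre-incubated 2 hours with alginate-immobilised phenobarbital/beta-naphthoflavone-induced male Sprague Dawley rat liver S9, then conditioned medium applied 24 hour to VM7Luc4E2 cells. Viability by fluorogenic protease substrate; 10-point series 0.002 - 200 uM.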

[2] = target: Estrogen receptor (Homo sapiens) (UniProt P03372); experiment: CCTE_Deisenroth_AIME_384WELL_LUC_Inactive: CCTE's 384-well Estrogen Receptor Transactivation Assay without AIME metabolic competence (ERTA luciferase; metabolism negative), Deisenroth Lab (AID 2284038);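 also: VM7Luc4E2 breast cells given medium preincubated 2 h with S9-free microspheres; hits raise estrogen receptor luciferase signal so potencies reflect agonists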
Sequence of Estrogen receptor (Homo sapiens) (P03372 whole entry, looked up): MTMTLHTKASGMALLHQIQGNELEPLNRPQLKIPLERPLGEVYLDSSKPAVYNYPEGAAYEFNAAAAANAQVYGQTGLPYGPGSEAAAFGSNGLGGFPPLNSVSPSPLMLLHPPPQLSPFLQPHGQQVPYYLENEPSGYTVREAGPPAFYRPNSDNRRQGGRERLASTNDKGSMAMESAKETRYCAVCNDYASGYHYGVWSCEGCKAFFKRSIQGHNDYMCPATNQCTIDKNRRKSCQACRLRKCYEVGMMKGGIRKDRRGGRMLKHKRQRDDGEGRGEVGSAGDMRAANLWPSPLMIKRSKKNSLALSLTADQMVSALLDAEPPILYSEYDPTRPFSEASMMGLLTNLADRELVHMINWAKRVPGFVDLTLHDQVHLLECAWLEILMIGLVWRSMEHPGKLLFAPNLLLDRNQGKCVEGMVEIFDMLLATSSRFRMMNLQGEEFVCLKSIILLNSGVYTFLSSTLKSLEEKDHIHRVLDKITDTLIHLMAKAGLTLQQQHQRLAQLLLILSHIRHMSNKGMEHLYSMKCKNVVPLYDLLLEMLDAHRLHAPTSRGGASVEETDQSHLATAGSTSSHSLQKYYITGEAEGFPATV
Outline: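 VM7Luc4E2 ER transactivation, luciferase bioluminescence after 24 h, using medium pre-incubated 2 h with S9-free alginate microspheres. Concentrations 0.002–200 uM; gain of signal fitted relative to 17beta-estradiol.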

[3] = target: Estrogen receptor (Homo sapiens) (UniProt P03372); experiment: CCTE_Deisenroth_AIME_384WELL_LUC_Shift: CCTE's 384-well Estrogen Receptor Transactivation Assay with AIME metabolic competence data shift (ERTA luciferase; difference in metabolism positive and negative), Deisenroth Lab (AID 2284041; active = hit-call score of the fitted dose curve at least 0.9, where 1 is the maximum; inactive = score below 0.9;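 also: shift is response with S9 minus without S9 so positive means metabolism raised ER signal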)
Outline: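 Chemicals (0.002–200 uM, 10 points) pre-incubated 2 h with alginate-encapsulated induced male Sprague Dawley rat liver S9 or S9-free, then medium applied 24 h to VM7Luc4E2 cells; luciferase. Endpoint is per-concentration difference, S9-positive minus negative.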

[4] = CCTE_Shafer_MEA_dev_active_electrodes_number: CCTE's Neural Network Formation Assay for Number of Active Electrodes, Shafer Lab (AID 2284040);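 as to AC50: potency for loss of active electrodes versus DMSO so lower counts are hits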
Description: CCTE_Shafer_MEA_dev assay is conducted using Axion Biosystems 48 well microelectrode array (MEA) plates and Maestro recording system. Each well of the MEA plate contains a grid of 16 microelectrodes embedded in the culture surface. Electrically active cells, such as neurons, can be cultured over the electrodes, and electrical activity in these cells can be recorded extracellularly. The spontaneous firing of neurons is captured from each electrode on a microsecond timescale providing both temporally and spatially precise data. […] The CCTE_Shafer_MEA_dev assay uses primary cultures of rat cortical neurons. Recordings are made on days post-plating 5, 7, 9 and 12. As these cultures mature over time, neural networks develop functional activity and form cohesive networks in which electrical activity can be highly coordinated. CCTE_Shafer_MEA_dev_active_electrodes_number is 1 of 19 assay components of the CCTE_Shafer_MEA_dev assay. It measures the number of electrodes in a well with a mean firing rate of at least 5 spikes (action potential firings) per minute during a recording in a microelectrode array (MEA) using Axion Biosystems Maestro 768 channel amplifier with the AxIS adaptive spike detector. To collapse across multiple recordings made on days post-plating 5, 7, 9 and 12, the trapezoidal area-under-the-curve of the component is calculated.Data from the assay component CCTE_Shafer_MEA_dev_active_electrodes_number was analyzed into 1 assay endpoint. This assay endpoint, CCTE_Shafer_MEA_dev_active_electrodes_number, was analyzed in the negative analysis fitting direction relative to DMSO as the negative control and baseline of activity. Using a type of functional reporter, gain or loss-of-signal activity can be used to understand electrical activity.
On the day prior to culture, each well was coated thoroughly with 150 uL of 0.05% polyethyleneimine (PEI, Sigma Cat P3143) in 50 mM HEPES (Sigma Cat H7523) at a pH of 8. The plate was incubated at 37C for one hour. PEI was rinsed out with 500 uL of sterile water three times. Plates were stored at 4C until the day of culture. This culture was plated at a seeding density of 1.5 x 10^5 cells/well on a 48-well MEA plate, prepared as described above. Cells were administered via a 25 uL media/laminin ([…]; Sigma Cat L2020-1MG) drop directly onto the microelectrode array, as adding the cells with the laminin results in better attachment than pre-coating with laminin. After 2 hours, an additional 475 uL of cortical media was added and the cells returned to the incubator. Exposure starts at day 0 of plating and is continued over twelve days of network development until the experiment is terminated. Cells are fed with fresh medium on DIV 5 and 9, following the recordings on those days. The entire volume of media in the well is exchanged and any vehicle or compound treatment is renewed. Complete details are found in OP-NHEERL/ISTD/SBB/TJS/2015-03-r0 (available on request, email shafer.tim@epa.gov). Measurement of the electrical activity is non-invasive, and recordings can be made from the same plate over multiple different days of the culture. In cortical neurons, this allows for the measurement of extracellular action potentials over the period during which networks form in the MEA plate.

[5] = CCTE_Shafer_MEA_dev_burst_rate: CCTE's Neural Network Formation Assay for Burst Rate, Shafer Lab (AID 2284042; active = hit-call score of the fitted dose curve at least 0.9, where 1 is the maximum; inactive = score below 0.9;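 as to AC50: potency for loss of burst rate below DMSO control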)
Outline: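 Primary rat cortical neurons on PEI-coated 48-well MEA plates (laminin added with cells at plating) (16 electrodes/well), exposed from plating to day 12, dosing renewed at DIV 5 and 9. Burst rate averaged over active electrodes, recorded DIV 5, 7, 9, 12, summarized as AUC; loss versus DMSO.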

[6] = CCTE_Shafer_MEA_dev_bursting_electrodes_number: CCTE's Neural Network Formation Assay for Number of Bursting Electrodes, Shafer Lab (AID 2284043);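 as to AC50: potency is for loss of bursting electrodes relative to DMSO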
Outline: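 Rat cortical primary neurons, 48-well MEA, 16 electrodes/well; dosing DIV 0–12, re-dosed with full media change DIV 5, 9. Recordings DIV 5/7/9/12, AxIS adaptive spike detector; bursting electrode = ≥1 burst/2 min. AUC across days; loss of signal vs DMSO.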

[7] = CCTE_Shafer_MEA_dev_per_burst_interspike_interval: CCTE's Neural Network Formation Assay for Burst Interspike Interval, Shafer Lab (AID 2284044; active = hit-call score of the fitted dose curve at least 0.9, where 1 is the maximum; inactive = score below 0.9;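 as to AC50: potency for a decrease of within-burst interspike interval below DMSO level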)
Outline: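 Readout is the average time between spikes inside single-electrode bursts, taken as a well mean across bursting electrodes. Cortical neurons from rat developed networks on MEA plates under continuous 12-day exposure; recordings on days 5, 7, 9 and 12 were integrated by trapezoidal AUC.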

[8] = CCTE_Shafer_MEA_dev_burst_duration_mean: CCTE's Neural Network Formation Assay for Mean Burst Duration, Shafer Lab (AID 2284045; active = hit-call score of the fitted dose curve at least 0.9, where 1 is the maximum; inactive = score below 0.9;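 as to AC50: curve fitted for loss meaning shorter burst duration than DMSO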)
Outline: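 Rat cortical cultures, 1.5 x 10^5 cells/well with laminin drop; continuous dosing days 0–12, media plus treatment refreshed DIV 5, 9. AxIS adaptive spike detection; mean single-electrode burst duration, AUC over four recordings, negative direction vs DMSO.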

[9] = CCTE_Shafer_MEA_dev_interburst_interval_mean: CCTE's Neural Network Formation Assay for Mean Interburst Interval, Shafer Lab (AID 2284046; active = hit-call score of the fitted dose curve at least 0.9, where 1 is the maximum; inactive = score below 0.9;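 also: well-mean interburst interval of bursting electrodes as AUC over four recording days; curve fitted for decrease in interburst interval relative to DMSO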)
Outline: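 Recordings on days 5, 7, 9 and 12 give well-mean interburst interval across actively bursting electrodes, summarized as area under the curve. Cultures: rat cortical neurons, continuous exposure from day 0, compound renewed at feeds; decrease analyzed versus DMSO.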

[10] = CCTE_Deisenroth_AIME_384WELL_CTox_Inactive: Cytotoxicity Assessment (CTOX) in CCTE's 384-well Estrogen Receptor Transactivation Assay without AIME metabolic competence (metabolism negative), Deisenroth Lab (AID 2284039);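 also: cell viability via live-cell protease substrate cleaved to fluorescent probe; cells exposed 24 h to medium preincubated 2 h with alginate-water beads without S9; loss of fluorescence signal means loss of viability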
Outline: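 VM7Luc4E2 cells, metabolism-negative arm: test chemicals (0.002–200 uM, 10 points) pre-incubated 2 h with alginate-water microspheres, then medium transferred to cells for 24 h. Viability read as protease-substrate cleavage to fluorescent probe; loss-of-signal, bidirectional fitting.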

Measured: AC50

CC(=O)OC(C)C
inactive: [1] | [2] | [3]

CCOC(F)(F)C(F)(F)C(F)(F)C(F)(F)F
inactive: [4] | [5] | [6] | [7] | [8] | [9]

NC(CO)(CO)CO
inactive: [2] | [10] | [3]

CCOC(=O)CC
inactive: [1] | [2] | [10] | [3]

N[C@H]1C(O)O[C@H](CO)[C@H](O)[C@@H]1O (some centres undefined)
active: [6] 24.8 µM | [7] 2.98 µM
inactive: [5] | [8] | [9]

O=S(=O)(O)c1ccccc1C=Cc1ccc(-c2ccc(C=Cc3ccccc3S(=O)(=O)O)cc2)cc1
inactive: [2] | [3]

O=c1cc(-c2ccccc2)oc2ccccc12
inactive: [1] | [2] | [10] | [3]

Oc1ccc(Cl)cc1Cc1cc(Cl)ccc1O
inactive: [3]
active: [1] 102 µM | [10] 100 µM

O=C1CCCC1
inactive: [1] | [2] | [3]

O=C1C(N(CO)C(=O)NCO)N(CO)C(=O)N1CO (centres undefined)
inactive: [1] | [2] | [10] | [3]

O=S1(=O)OC(c2ccc(O)cc2)(c2ccc(O)cc2)c2ccccc21
inactive: [1] | [2] | [10] | [3]

CCCCC(CC)CCC(CC(C)C)OS(=O)(=O)O (centres undefined)
inactive: [2] | [10] | [3]

CC=CC(F)(F)C(F)(F)C(F)(F)F
inactive: [4] | [5] | [6] | [7] | [8] | [9]

CC1(C)S[C@@H]2[C@H](NC(=O)COc3ccccc3)C(=O)N2[C@H]1C(=O)O
inactive: [4] | [5] | [6] | [7] | [8] | [9]

c1ccc2c(c1)ccc1cc3c(ccc4ccccc43)cc12
not listed: [1]
inactive: all other assays above

CCCCCCCC[N+](C)(CCCCCCCC)CCCCCCCC
inactive: [3]
active: [1] 39.3 µM | [10] 19.2 µM

CCN(CCC#N)c1ccc(N=Nc2c(Cl)cc([N+](=O)[O-])cc2Cl)cc1
active: [10] 100 µM
inactive: [1] | [2] | [3]

COC(F)(F)C(F)(C(F)(F)F)C(F)(F)F
inactive: [4] | [5] | [6] | [7] | [8] | [9]

CN(C)c1ccc(C(=N)c2ccc(N(C)C)cc2)cc1
active: [1] 100 µM | [10] 31.1 µM | [4] 2.89 µM | [5] 1.71 µM | [6] 2.27 µM | [7] 3.43 µM | [8] 4.06 µM | [9] 2.95 µM
inactive: [3]

OC1CCCC1
inactive: [1] | [2] | [10] | [3]

C=C1C2CCC(C2)C1(C)C (centres undefined)
inactive: [1] | [2] | [10] | [3]

C=CC(=O)NC(C)(C)CS(=O)(=O)O
inactive: [1] | [2] | [10] | [3]

O=C(C(Cl)Cl)N1CCOC12CCCCC2
active: [10] 19.8 µM
inactive: [2] | [3]

Cc1ccc(C(C)c2ccc(C)c(C)c2)cc1C
inactive: [2]
active: [3] 0.000413 µM

O=C(C=Cc1ccccc1)OCc1ccccc1
active: [2] 26.3 µM | [3] 22.9 µM
inactive: [1] | [10]

O=C(c1ccccc1)C1CCC1
inactive: [2] | [3]

Nc1ncn([C@@H]2O[C@H](CO)[C@@H](O)[C@H]2O)c(=O)n1
active: [4] 2.13 µM | [6] 1.34 µM | [7] 2.4 µM
inactive: [4] | [5] | [6] | [7] | [8] | [9]

FC(F)=C(F)OC(F)(F)C(F)(F)C(F)(F)F
inactive: [5] | [7] | [8] | [9]

CC=C1CC2C=CC1C2 (centres undefined)
inactive: [1] | [2] | [10] | [3]

CC1=NN(c2cc(S(=O)(=O)O)ccc2Cl)C(=O)C1N=Nc1ccccc1 (centres undefined)
inactive: [2] | [10] | [3]

CCCCCc1ccc(Cl)cc1
inactive: [1] | [2] | [3]

CCCCC/C=C\CCC=O
inactive: [2] | [10] | [3]
active: [1] 100 µM

CO[Si](OC)(OC)c1ccccc1
inactive: [1] | [2] | [3]

CCCCCCCCCCOS(=O)(=O)O
active: [1] 19.8 µM | [10] 19.8 µM
inactive: [2] | [3]

— PubChem BioAssay (EPA / NIEHS)
